# From PubChem
# In the library only some 4.7% were active in any assay of this set; here they are far more common.
# TRHR PAM: allosteric enhancers of human TRH receptor. P34981. TRHR cells, fluo-8 calcium fluorescence, EC20 TRH enhancement. enhancement, % at 2 µM. actives 0.66% (n = 360,000). AID 493056; in the data active = enhancement above about 30%; also: 0% is about no effect
# Target sequence (P34981 whole entry, looked up): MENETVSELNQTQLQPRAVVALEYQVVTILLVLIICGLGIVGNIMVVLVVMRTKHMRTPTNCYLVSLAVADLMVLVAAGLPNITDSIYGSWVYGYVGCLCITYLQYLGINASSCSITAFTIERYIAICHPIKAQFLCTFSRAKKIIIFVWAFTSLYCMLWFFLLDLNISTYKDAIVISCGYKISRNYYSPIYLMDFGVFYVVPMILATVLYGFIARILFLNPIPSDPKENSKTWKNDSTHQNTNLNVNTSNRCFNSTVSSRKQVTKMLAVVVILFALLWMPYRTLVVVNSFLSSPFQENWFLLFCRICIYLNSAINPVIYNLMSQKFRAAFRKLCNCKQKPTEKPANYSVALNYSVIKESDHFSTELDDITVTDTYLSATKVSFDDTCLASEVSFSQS
#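 Enhancer read-out: after compound pinning and an initial kinetic agonist-mode read, an EC20 of TRH (10 nM final) was injected and fluo-8 calcium signal (Ex 480/Em 530) followed at 1 s/cycle for 100 cycles in TRHR-expressing cells.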
# D1 antagonist: antagonists of human D1 dopamine receptor; P21728; HEK293 TREx D1 cells, calcium flux, dopamine EC80; active compounds read low; activity change, negative = inhibition, % at 10 µM; actives 3.2% (n = 360,000); AID 504652; in the data active = activity change below about -30%; also: % is scaled to controls: 0 for no effect and ±100 for the full control effect
#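 Tetracycline-induced HEK293 T-REx cells with force-coupled D1 receptor were loaded with a no-wash calcium dye. Compound was added after a 10 s baseline and read kinetically for 180 s; EC80 dopamine was then added and calcium flux followed another 180 s.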
# D1 PAM: human D1 dopamine receptor positive modulation; AID 504651; P21728; actives 0.036% (n = 360,000); potentiation, % at 10 µM; HEK293 TREx D1 cells, calcium flux, dopamine EC20 potentiation; in the data active = potentiation above about 30%; also: 0% is about no effect
# D1 agonist: human D1 receptor agonism. P21728. HEK293 T-REx D1 cells, calcium flux, agonist mode. activation, % at 2 µM. actives 1% (n = 360,000). AID 504660; also: 0% is about no effect
#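 Inducible HEK293 T-REx D1 cells, force-coupled to calcium signalling, were plated at 4000 cells/well with tetracycline and held overnight at 30 C. After no-wash calcium dye loading, compound-evoked calcium rise over 180 s flagged agonists.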
# TRHR ag: TRH receptor (human) agonism; P34981; TRHR cells, calcium flux fluo-8, FDSS agonist mode; activation, % at 2 µM; actives 0.18% (n = 360,000); also: 0% is about no effect
#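 In this calcium-flux screen, cells bearing human TRHR are dye-loaded with fluo-8, baselined for 10 cycles, then exposed to library compounds; positive kinetic calcium responses during the agonist phase mark hits, with TRH as control.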
# Starred values were filed as active, the others as inactive; x = no result given. Rule as the data show it, unless noted: active = activation above about 30%; inactive = the rest.
SMILES,TRHR PAM,D1 antagonist,D1 PAM,D1 agonist,TRHR ag
CC(=Nc1ccc(C)cc1)c1sc2ccccc2c1O,-6,-22,-8,61*,19
O=C(Cc1ccccc1)Nc1cccc(-c2cn3cccnc3n2)c1,-1,19,-2,0,0
FC(F)(F)c1cccnc1Oc1ccc(C2=NCCS2)cc1,-1,-6,-2,37*,8
COc1ccc(OCCCC(=O)Nc2cccc(SC)c2)cc1,9,-73*,8,2,0
COc1cccc(NC(=O)C(=O)NCC(c2ccc3c(c2)OCO3)N2CCOCC2)c1 (stereo not drawn),-4,13,-7,0,0
Cc1ccc(NC(=O)COc2ccc(C(=O)c3ccccc3)cc2)c(O)c1,-6,-30*,-10,11,-1
O=C(C1=C[C@H](c2csc3ccccc23)C[C@H](OCc2ccc(CO)cc2)O1)N1CCN(Cc2ccc3c(c2)OCO3)CC1,-6,-34*,4,0,1
CCCn1c(SCc2nc(-c3ccc(OC)cc3OC)no2)nnc1-c1ccc(Cl)cc1,0,-4,0,0,0
Cn1c2cc(S(C)(=O)=O)sc2c2cnn(Cc3ccccc3F)c(=O)c21,1,-24,18,7,0
O=C(Nc1ccc(S(=O)(=O)N2CCOCC2)cc1)c1ccc(Cl)cc1,-7,-40*,-6,5,-1
Fc1ccccc1COc1ccc(Br)cc1CNCC1CCCO1 (stereo not drawn),-3,-50*,-12,12,0
Cc1ccc(Cl)cc1NC(=O)Cn1cc(S(=O)(=O)Cc2ccccc2Cl)c2ccccc21,-4,-2,2,4,1
O=c1c2sc3ccccc3c2n(Cc2ccccc2)c(=O)n1CCc1ccccc1,-3,-52*,-1,0,1
O=C1COc2ccc(C(=O)COC(=O)Cc3ccc(Cl)cc3)cc2N1,36*,1,4,6,1
C#CCn1c(/C=C/c2ccc(Cl)cc2)nc2ccccc21,-1,-36*,-3,6,-2
C/C(=N\Nc1ccc(C(=O)O)cc1)c1ccc(Cl)s1,0,4,0,50*,1
COc1ccc(CCN(C)C(=O)CSc2nc3ncc(Cl)cc3[nH]2)cc1OC,-2,-67*,-1,-1,1
COC(=O)c1ccc(OCC(O)CN2C(=O)c3ccccc3S2(=O)=O)cc1 (stereo not drawn),0,-40*,-2,6,0
CCCCNC(=O)c1ccc2c(SCC(=O)O)c3c(nc2c1)CCCC3,-6,-24,-7,6,0
COc1ccc(-c2c(-c3cc(OC)cc(OC)c3)n(C)c3ccc(Br)cc23)cc1,6,-20,0,0,0
COc1ccccc1N1CCN(C(=O)Cn2cnc3onc(-c4ccc(F)cc4)c3c2=O)CC1,-5,-24,-1,5,0
COc1ccccc1-c1nnc(C2CCN(S(=O)(=O)c3ccccc3)CC2)o1,2,-4,-2,-1,0
O=C(NCc1ccccc1CN1CCCC1)c1ccc(Cl)c(S(=O)(=O)N2CCCC2)c1,-2,-51*,-8,12,0
CC(NC(=O)c1cccc(NC(=O)c2nsc3ccccc23)c1)c1ccccc1 (stereo not drawn),4,-9,-1,5,0
COc1ccc(Nc2oc(-c3ccc(COc4ccccc4C)o3)nc2C#N)cc1,7,9,-2,18,0
SMILES,TRHR PAM,D1 antagonist,D1 PAM,D1 agonist,TRHR ag
Cc1ccc(C(C)n2cc(C(=O)NCc3ccccn3)nn2)cc1 (stereo not drawn),0,15,-6,33*,4
CS(=O)(=O)C1=NSC2=NC(=O)/C(=C\c3ccc(OC(=O)c4ccco4)cc3)C(=N)N21,-5,-31*,-8,0,0
Cc1nc2sc(C)c(C)n2c(=O)c1S(=O)(=O)N1CCN(c2ccccc2F)CC1,35*,-29,-5,4,0
CCOc1ccc(NC2=C(Cl)C(=O)N(Cc3ccccc3)C2=O)cc1,3,-30*,-8,4,0
CCOc1ccc(/C=C/c2nc3ccccc3n2S(=O)(=O)c2cccc(Cl)c2)cc1,1,3,8,4,0
CCCCNC(=O)CCCCC(=O)N/N=C/c1cccc(Cl)c1,31*,-29,-3,1,-3
CCn1c(O)c(/C=C2\C=Nc3ccccc32)sc1=O,-5,-1,-6,0,1
COc1ccc2cc(S(=O)(=O)NCc3cccnc3)ccc2c1,1,-14,-6,9,0
CN1CCN(NC(=O)c2ccc(Cl)c(S(=O)(=O)Nc3ccc(Cl)cc3)c2)CC1,-4,-38*,-17,2,0
CC(=O)c1ccc(NC(=O)C2CCN(S(=O)(=O)c3ccc4c(c3)CCCN4C(=O)C3CCC3)CC2)cc1,0,10,-4,0,0
Cc1ccc(O)c(NC(=O)c2cccc(S(=O)(=O)N3CCCCC3)c2)c1,2,17,-3,6,0
Cc1cc(C)c(NC(=O)Cn2c(=O)n(CCc3ccccc3)c(=O)c3ccccc32)c(C)c1,-2,11,0,-1,0
CC(C)c1ccc(-c2noc(SCC(=O)N(C)c3ccc(F)cc3)n2)cc1,3,-16,-4,50*,-1
COc1ccc(CC2(C)OC(c3ccccc3)=NN2C(C)=O)cc1 (stereo not drawn),-12,-42*,-4,2,0
Cc1ccc(OCCCC(=O)Nc2sc3c(c2C(N)=O)CCC(C)C3)cc1 (stereo not drawn),7,-6,4,-3,-1
COc1ccc(OC)c(CNC(=O)Cn2nc(C)c3nn(-c4ccc(Cl)cc4)c(C)c3c2=O)c1,-7,-13,1,1,-1
C/C(=N\NC(=O)Cc1ccc(Cl)cc1)c1ccccc1O,-3,-36*,-8,6,-1
CC(C)n1cnc2c(N(C)c3ccccc3)nc(N(CCN(C)C)Cc3ccccc3)nc21,-6,-104*,0,28,4
COc1cccc(-c2nc(SCC(=O)NC3CCCC3)c(-c3ccc(F)cc3)[nH]2)c1,-6,-7,-1,0,4
CCCNC(=O)/C=C/c1ccc(C(C)C)cc1,35*,4,-1,0,-1
O=C(Nc1ccccc1C(F)(F)F)N1CCC(CN2CCc3ccccc3C2)CC1,1,-6,6,30*,0
CCOC(=O)C1(N(CC)CC)Sc2cc(C)ccc2NC1=O (stereo not drawn),4,3,-8,4,2
